The source made the active and inactive calls. Unless noted, how the calls were made is not given here.
Tests used:
[1] = tested on: Wnt5a (protein binding on small-molecule microarray); assay: small molecules binding Wnt5a protein – biophysical, small-molecule microarray, 635/667 nm fluorescence, primary screen (AID 1142); settings: 635 nm fluorescence, higher = more signal;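 further: fluorescence read at 667 nm with signal to noise per printed feature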
[2] = ATP-based viability of Huh7 replicon cells – cell-based, CellTiter-Glo luminescence, basal, 48 h, cytotoxicity control for HCV replication inhibitor project, primary screen (AID 1143); settings: higher = more signal, called active from +8 up or from −8 down;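 further: Huh7 hepatoma cells carrying a hepatitis C replication reporter with no stimulus; test concentration not given here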
[3] = Pseudomonas biofilm growth suppression – PAO1 strain, BacTiter-Glo luminescence, LB-PBS, primary screen (AID 1144); settings: P. aeruginosa PAO1 biofilm, 12 h, higher = more signal
[4] = basal CRE-LacZ reporter activity in PC12 – cell-based, unstimulated, primary screen (AID 1145); settings: no forskolin, luminescence, 4.5 h, higher = more signal, called active from +8 up or from −8 down
[5] = forskolin-driven CRE-LacZ activity in PC12 – cell-based, CRE-LacZ reporter, forskolin-stimulated, primary screen (AID 1146); settings: luminescence, 4.5 h, higher = more signal, called active from +8 up or from −8 down;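 further: PC12 cells with 6xCRE LacZ reporter stimulated by forskolin 10 µM; beta-galactosidase reporter signal reflecting CREB driven transcription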
[6] = target: Streptavidin (Streptomyces avidinii) (UniProt P22629); assay: compounds binding control protein streptavidin – biophysical, small-molecule microarray, 635/667 nm fluorescence, artefact control for SMM compound annotation, primary screen (AID 1147); settings: higher = more signal;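 further: signal reflects streptavidin binding to arrayed compounds as a control protein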
Sequence of Streptavidin (Streptomyces avidinii) (P22629 whole entry, looked up): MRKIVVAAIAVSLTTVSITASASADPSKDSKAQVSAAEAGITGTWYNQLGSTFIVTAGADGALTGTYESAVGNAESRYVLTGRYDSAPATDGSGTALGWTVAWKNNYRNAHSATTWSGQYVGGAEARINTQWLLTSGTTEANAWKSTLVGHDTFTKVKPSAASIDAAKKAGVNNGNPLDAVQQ

[7] = probe aInhba binding on compound microarray – biochemical, small-molecule microarray, 635/667 nm fluorescence, primary screen (AID 1148); settings: higher = more signal;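 further: score merges 667nm spot fluorescence with signal-to-noise for antibody binding to printed compounds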
Torsin-1A (Homo sapiens) [8] = target: Torsin-1A (Homo sapiens) (UniProt O14656); assay: TOR1A wild-type binding on microarray – cell lysate, small-molecule microarray, lysate, 635/667 nm, primary screen (AID 1149); settings: COS7 hTOR1A-WT lysate, 635 nm fluorescence, higher = more signal
Sequence of Torsin-1A (Homo sapiens) (O14656 whole entry, looked up): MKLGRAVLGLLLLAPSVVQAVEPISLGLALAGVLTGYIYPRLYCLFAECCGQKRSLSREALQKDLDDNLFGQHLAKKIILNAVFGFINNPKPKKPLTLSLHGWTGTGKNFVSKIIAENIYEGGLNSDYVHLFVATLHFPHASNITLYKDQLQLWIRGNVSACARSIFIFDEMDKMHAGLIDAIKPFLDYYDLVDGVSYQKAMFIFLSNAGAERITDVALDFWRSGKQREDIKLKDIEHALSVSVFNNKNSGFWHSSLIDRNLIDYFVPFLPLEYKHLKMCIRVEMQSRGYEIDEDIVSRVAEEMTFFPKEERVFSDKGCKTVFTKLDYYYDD

Torsin-1A (Homo sapiens) [9] = target: Torsin-1A (Homo sapiens) (UniProt O14656); assay: torsin A mutant lysate binding on microarrays – cell lysate, small-molecule microarray, COS7 lysate, 635/667 nm fluorescence, primary screen (AID 1150); settings: COS7 hTOR1A mutant lysate, 635 nm fluorescence, higher = more signal;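 further: score pools 667 nm emission and signal to noise measuring lysate protein binding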
[10] = tested on: Sonic hedgehog protein (Shh); assay: Sonic hedgehog microarray binding compounds – biochemical, small-molecule microarray, 635/667 nm fluorescence, primary screen (AID 1151); settings: 635 nm fluorescence, higher = more signal;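 further: Shh protein binding to compounds spotted on small-molecule microarray slides; score combines spot fluorescence intensity with signal-to-noise across triplicate slides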
[11] = optical density shifts of acrAB sulA E. coli – strain DRC41, OD650, 48 h, E. coli filamentation inducer project, primary screen (AID 1152); settings: higher = more signal, called active from +8 up or from −8 down;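 further: E. coli MC1000 strain DRC41 lacking acrAB efflux pump and sulA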
[12] = probe aLefty1 binding on compound microarray – biochemical, small-molecule microarray, 635/667 nm fluorescence, primary screen (AID 1153); settings: higher = more signal;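 further: score merges spot fluorescence with signal-to-noise ratio from the scanned slide images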
[13] = plasmodial surface anion channel blockers, osmotic lysis – cell-based, P. falciparum Indochina, OD700, 1 h, primary screen (AID 1154); settings: P. falciparum Indochina infected RBC osmotic lysis, higher = more signal, called active from +8 up or from −8 down
[14] = plasmodial surface anion channel blockers, osmotic lysis – cell-based, P. falciparum Indochina, OD700, 2 h, primary screen (AID 1155);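 further: lysis reports solute entry through the parasite surface anion channel PSAC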; settings: P. falciparum Indochina infected erythrocytes, higher = more signal, called active from +8 up or from −8 down
[15] = changes in parasitized red cell lysis, either direction – P. falciparum Indochina, OD700, 3 h, PSAC antagonist project, primary screen (AID 1156); settings: P. falciparum-infected erythrocytes, osmotic lysis, higher = more signal, called active from +8 up or from −8 down
[16] = plasmodial surface anion channel blockers, osmotic lysis – cell-based, P. falciparum Indochina, OD700, 18 h, primary screen (AID 1157); settings: P. falciparum Indochina infected erythrocytes, osmotic lysis OD700, 18 h; higher = more signal, called active from +8 up or from −8 down
[17] = S6 kinase pathway phospho-S6 level changes – cell-based, A549, cytoblot, luminescence, serum-stimulated, primary screen (AID 1158); settings: 5 h, higher = more signal;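 further: serum-stimulated A549 lung adenocarcinoma cells; signal is phosphorylated S6 detected by cytoblot immunostaining with HRP secondary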
[18] = target: NADPH oxidase 2 (Homo sapiens) (UniProt P04839); assay: compounds shifting NOX2 Amplex Red fluorescence – cell-based, HEK293-NOX2, PMA-stimulated, NOX inhibitor project, primary screen (AID 1159); settings: 45 min, higher = more signal, called active from +8 up or from −8 down; further: test concentration not given here
Sequence of NADPH oxidase 2 (Homo sapiens) (P04839 whole entry, looked up): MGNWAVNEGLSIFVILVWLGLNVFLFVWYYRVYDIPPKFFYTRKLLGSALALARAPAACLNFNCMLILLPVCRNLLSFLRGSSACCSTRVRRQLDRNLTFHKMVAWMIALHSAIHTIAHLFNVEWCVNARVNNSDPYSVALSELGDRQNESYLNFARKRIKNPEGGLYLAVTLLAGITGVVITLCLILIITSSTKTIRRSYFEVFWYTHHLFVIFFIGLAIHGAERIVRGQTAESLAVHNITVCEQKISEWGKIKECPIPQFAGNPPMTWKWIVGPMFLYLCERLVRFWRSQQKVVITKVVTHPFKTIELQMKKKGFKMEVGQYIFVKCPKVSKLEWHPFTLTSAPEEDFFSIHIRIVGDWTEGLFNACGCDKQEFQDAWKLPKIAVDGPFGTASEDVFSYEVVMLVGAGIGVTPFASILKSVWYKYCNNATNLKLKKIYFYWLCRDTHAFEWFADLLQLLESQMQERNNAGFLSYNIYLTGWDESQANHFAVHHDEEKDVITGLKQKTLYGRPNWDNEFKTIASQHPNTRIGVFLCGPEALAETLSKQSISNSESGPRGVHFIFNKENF

[19] = target: NADPH oxidase 4 (Homo sapiens) (UniProt Q9NPH5); assay: compounds shifting NOX4 Amplex Red fluorescence – cell-based, HEK293-NOX4, tetracycline-induced, NOX inhibitor project, primary screen (AID 1160); settings: HEK293-NOX4, Amplex Red H2O2 fluorescence, 45 min; higher = more signal, called active from +8 up or from −8 down
Sequence of NADPH oxidase 4 (Homo sapiens) (Q9NPH5 whole entry, looked up): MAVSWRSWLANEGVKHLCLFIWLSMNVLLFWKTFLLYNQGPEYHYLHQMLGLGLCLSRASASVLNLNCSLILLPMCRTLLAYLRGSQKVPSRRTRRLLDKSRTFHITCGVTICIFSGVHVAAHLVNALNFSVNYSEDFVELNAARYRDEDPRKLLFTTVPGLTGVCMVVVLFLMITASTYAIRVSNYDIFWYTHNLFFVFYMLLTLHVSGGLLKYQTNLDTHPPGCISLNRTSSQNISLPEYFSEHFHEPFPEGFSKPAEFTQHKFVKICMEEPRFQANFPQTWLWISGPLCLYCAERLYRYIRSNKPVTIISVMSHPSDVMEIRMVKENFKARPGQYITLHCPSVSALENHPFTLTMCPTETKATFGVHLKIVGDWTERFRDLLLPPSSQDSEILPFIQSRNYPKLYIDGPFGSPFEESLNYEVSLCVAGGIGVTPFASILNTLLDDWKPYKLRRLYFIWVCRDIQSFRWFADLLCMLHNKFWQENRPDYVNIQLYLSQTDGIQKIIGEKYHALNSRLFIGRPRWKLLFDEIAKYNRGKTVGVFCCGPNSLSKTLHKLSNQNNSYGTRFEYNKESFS

[20] = target: NADPH oxidase 5 (Homo sapiens) (UniProt Q96PH1); assay: compounds shifting NOX5 Amplex Red fluorescence – cell-based, HEK293-NOX5, NOX inhibitor project, primary screen (AID 1161); settings: HEK293-NOX5, ionomycin, 45 min, higher = more signal
Sequence of NADPH oxidase 5 (Homo sapiens) (Q96PH1 whole entry, looked up): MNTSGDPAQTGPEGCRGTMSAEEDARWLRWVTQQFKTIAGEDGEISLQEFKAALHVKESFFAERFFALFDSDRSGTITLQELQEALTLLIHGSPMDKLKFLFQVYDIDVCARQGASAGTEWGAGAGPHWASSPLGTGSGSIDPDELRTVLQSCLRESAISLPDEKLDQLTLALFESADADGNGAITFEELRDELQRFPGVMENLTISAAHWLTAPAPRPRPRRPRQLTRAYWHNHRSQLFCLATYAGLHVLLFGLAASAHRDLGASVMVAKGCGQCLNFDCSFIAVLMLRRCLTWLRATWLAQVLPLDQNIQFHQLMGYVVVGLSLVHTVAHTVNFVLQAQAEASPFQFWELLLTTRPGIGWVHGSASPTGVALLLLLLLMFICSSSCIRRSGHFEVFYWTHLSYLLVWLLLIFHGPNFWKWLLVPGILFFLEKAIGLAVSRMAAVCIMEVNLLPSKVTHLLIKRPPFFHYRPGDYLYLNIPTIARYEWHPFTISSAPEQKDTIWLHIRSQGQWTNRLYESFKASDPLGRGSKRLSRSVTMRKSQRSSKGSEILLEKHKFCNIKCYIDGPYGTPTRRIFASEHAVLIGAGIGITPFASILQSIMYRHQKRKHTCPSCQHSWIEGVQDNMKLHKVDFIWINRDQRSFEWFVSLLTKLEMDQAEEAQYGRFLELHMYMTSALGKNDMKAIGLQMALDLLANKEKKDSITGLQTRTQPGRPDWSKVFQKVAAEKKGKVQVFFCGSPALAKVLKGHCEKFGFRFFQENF

Row | SMILES | composite z-score [1] | z-score [2] | z-score [3] | z-score [4] | z-score [5] | composite z-score [6] | composite z-score [7] | composite z-score (Torsin-1A (Homo sapiens) [8]) | composite z-score (Torsin-1A (Homo sapiens) [9]) | composite z-score [10] | z-score [11] | composite z-score [12] | z-score [13] | z-score [14] | z-score [15] | z-score [16] | z-score [17] | z-score [18] | z-score [19] | z-score [20]
1 | C=CC[C@@]1(C(N)=O)N=C(c2ccc(OCCCO)cc2)O[C@@H]1c1ccccc1CN=[N+]=[N-] | 0.186 | -3.34 (inactive) | -0.58 (inactive) | 1.8 (inactive) | -1.35 (inactive) | 0.456 | 0.233 | 0.183 | 0.0254 | -0.776 | 0.0347 (inactive) | 0.571 | 21.5 (active) | 4.04 (inactive) | 2 (inactive) | -0.413 (inactive) | 2.43 | -0.934 (inactive) | 0.313 (inactive) | -0.802
2 | NCCCCCNC(=O)[C@@H]1C[C@@H]2C(=O)N[C@@H](Cc3ccccc3)C(=O)N2[C@@H]1c1cccc(OCCO)c1 | 0.0984 | 0.213 (inactive) | 0.205 (inactive) | 0.415 (inactive) | 0.201 (inactive) | 0.44 | -0.182 | 0.89 | 0.373 | 0.867 | -0.389 (inactive) | -0.101 | 3.51 (inactive) | 0.418 (inactive) | 1.18 (inactive) | 0.351 (inactive) | -0.0201 | 2.11 (inactive) | -0.729 (inactive) | 0.832
3 | N#Cc1ccc(NN2C(C(O)c3c(F)cccc3Cl)C=CC3C(=O)N(c4ccccc4)C(=O)C32)cc1 (stereo not given) | 0.607 | 0.17 (inactive) | -1.11 (inactive) | 0.622 (inactive) | 0.201 (inactive) | 1.35 | 0.419 | 0.513 | 1.35 | 0.585 | -0.857 (inactive) | 0.192 | 22 (active) | 5.46 (inactive) | 1.21 (inactive) | 1.51 (inactive) | -1.17 | -1.1 (inactive) | -3.86 (inactive) | -2.98
4 | C=CCNC(=O)[C@H]1[C@@H]2C(=O)O[C@@H](c3ccccc3)[C@@H](c3ccccc3)N2[C@@H](c2ccc(OCCO)cc2)[C@]12C(=O)Nc1ccc(C#CC3=CCCCC3)cc12 | 0.722 | -4.45 (inactive) | 0.334 (inactive) | 0.775 (inactive) | -0.267 (inactive) | 0.376 | -0.0136 | 0.127 | 0.578 | 1.54 | 0.951 (inactive) | -0.101 | 2.36 (inactive) | 1.66 (inactive) | -1.04 (inactive) | 1.4 (inactive) | -0.571 | 1.24 (inactive) | -1.05 (inactive) | 1.02
5 | COCCOC(=O)N1C(=O)[C@@]2(c3cc(C#Cc4ccc(OC)cc4)ccc31)[C@H](c1ccc(O)cc1)N1[C@H](c3ccccc3)[C@H](c3ccccc3)OC(=O)[C@H]1[C@@H]2C(=O)NC[C@H](O)c1ccccc1 | 0.763 | -3.94 (inactive) | -0.88 (inactive) | -1.15 (inactive) | 0.7 (inactive) | 0.452 | -0.0259 | 0.105 | 1.07 | 2.05 | 0.72 (inactive) | 0.176 | 3.44 (inactive) | 0.973 (inactive) | 0.38 (inactive) | 0.532 (inactive) | 0.264 | 1.07 (inactive) | -1.05 (inactive) | 1.1
6 | COc1ccc(C#Cc2ccc3c(c2)[C@]2(C(=O)N3)[C@H](c3ccccc3OCCO)N3[C@H](c4ccccc4)[C@H](c4ccccc4)OC(=O)[C@H]3[C@@H]2C(=O)O)cc1 | 0.535 | -4.91 (inactive) | -1.66 (inactive) | -1.16 (inactive) | 4.03 (inactive) | 1.45 | 0.909 | 0.498 | 0.659 | 2.06 | -0.181 (inactive) | 1.27 | 0.123 (inactive) | 0.267 (inactive) | -5.14 (inactive) | -0.867 (inactive) | 0.25 | 0.441 (inactive) | -1.36 (inactive) | -0.669
7 | COc1cc2c(cc1O)C=[N+](Cc1cccc(OC(F)(F)F)c1)CC2 | -0.141 | -2.11 (inactive) | -0.28 (inactive) | -0.401 (inactive) | -0.583 (inactive) | -0.535 | -0.127 | 0.955 | 0.284 | -0.0245 | 0.272 (inactive) | -0.464 | 3.05 (inactive) | -1.25 (inactive) | -0.747 (inactive) | -2.03 (inactive) | 0.818 | -4.18 (inactive) | -2.56 (inactive) | -3.06
8 | C=C(COC)/C(=C/C[C@@H](OC(C)=O)c1ccc(OCCO)cc1)c1cc(C(=O)OC)ccc1OC | 0.969 | -0.21 (inactive) | -0.201 (inactive) | 1.82 (inactive) | 1.96 (inactive) | -0.0154 | 0.0154 | 0.518 | 0.672 | 1.57 | 0.0977 (inactive) | 0.139 | 11.2 (active) | 1.87 (inactive) | 0.681 (inactive) | 0.601 (inactive) | -0.0505 | -0.0514 (inactive) | -0.355 (inactive) | -1.57
9 | COc1ccc(C(=O)Nc2ccc(CN3C(=O)[C@@]4(O[C@@H](CCn5cc([C@H](O)c6ccccc6)nn5)[C@H]([Si](C)(C)c5ccc(OC)cc5)[C@H]4C)c4ccccc43)cc2)cc1 | -0.0152 | -3.46 (inactive) | -0.576 (inactive) | 2.4 (inactive) | -1.04 (inactive) | 0.865 | -0.0405 | 0.253 | 0.163 | 1.51 | -0.203 (inactive) | 0.191 | 19.8 (active) | 5.6 (inactive) | 2.08 (inactive) | 1.43 (inactive) | 0.134 | 0.295 (inactive) | 0.709 (inactive) | 2.2

From PubChem BioAssay
